# About 410 targets per protein were measured; listed, in parts, are those with the strongest signals and a random draw of the rest.
# Tests used:
# Assay in all cases: glycan array binding signal (z-score within array); higher = stronger binding
# Conditions in all cases: glycan notation: IUPAC condensed, linker removed
# [1] = target: Fuc(a1-2)Gal(b1-3)GalNAc(a1-3)[Fuc(a1-2)]Gal(b1-4)GlcNAc
# Procedure, shortened: (§1)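 Negative Z-scores can be read as non-binding. The Z-score is calculated within each array and then averaged across arrays of one protein sequence at different concentrations or buffers and across linkers. Arrays, 3228 in all, were curated from the Consortium for Functional Glycomics database and kept only where the protein sequence was available.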
# [2] = target: Fuc(a1-2)[Gal(a1-3)]Gal(b1-3)GlcNAc(b1-2)Man(a1-3)[Fuc(a1-2)[Gal(a1-3)]Gal(b1-3)GlcNAc(b1-2)Man(a1-6)]Man(b1-4)GlcNAc(b1-4)[Fuc(a1-6)]GlcNAc
# Procedure, shortened: as §1
# [3] = target: Fuc(a1-2)[Gal(a1-3)]Gal(b1-3)GlcNAc(b1-3)GalNAc
# Procedure, shortened: as §1
# [4] = target: Fuc(a1-2)[Gal(a1-4)]Gal(b1-4)GlcNAc
# Procedure, shortened: as §1
# [5] = target: Fuc(a1-2)[GalNAc(a1-3)]Gal(b1-3)GlcNAc(b1-6)GalNAc
# Procedure, shortened: as §1
# [6] = target: Fuc(a1-2)[GalNAc(a1-3)]Gal(b1-4)GlcNAc(b1-3)Gal(b1-4)GlcNAc
# Procedure, shortened: as §1
# [7] = target: Fuc(a1-3)[Gal3S(b1-4)]GlcNAc
# Procedure, shortened: as §1
# [8] = target: Gal(a1-3)Fuc(a1-2)Gal(b1-4)GlcNAc(b1-3)[Gal(a1-3)Fuc(a1-2)Gal(b1-4)GlcNAc(b1-6)]GalNAc
# Procedure, shortened: as §1
# [9] = target: Gal(a1-3)Gal(b1-4)GlcNAc(b1-2)Man
# Procedure, shortened: as §1
# [10] = target: Gal(a1-3)Gal(b1-4)GlcNAc(b1-2)Man(a1-3)[Gal(a1-3)Gal(b1-4)GlcNAc(b1-2)Man(a1-6)]Man(b1-4)GlcNAc(b1-4)GlcNAc
# Procedure, shortened: as §1
# [11] = target: Gal(a1-3)[Gal(a1-4)]Gal(b1-4)GlcNAc
# Procedure, shortened: as §1
# Gal(a1-4)Gal(b1-4)Glc = target: Gal(a1-4)Gal(b1-4)Glc
# Procedure, shortened: as §1
# Gal(a1-4)Gal(b1-4)GlcNAc = target: Gal(a1-4)Gal(b1-4)GlcNAc
# Procedure, shortened: as §1
# [12] = target: Gal(b1-3)GlcNAc(b1-3)Gal(b1-3)GlcNAc
# Procedure, shortened: as §1
# [13] = target: Gal(b1-3)GlcNAc(b1-3)Gal(b1-4)GlcNAc(b1-3)Gal(b1-4)GlcNAc(b1-2)[Gal(b1-3)GlcNAc(b1-3)Gal(b1-4)GlcNAc(b1-3)Gal(b1-4)GlcNAc(b1-6)]Man(a1-6)[Gal(b1-3)GlcNAc(b1-3)Gal(b1-4)GlcNAc(b1-3)Gal(b1-4)GlcNAc(b1-2)Man(a1-3)]Man(b1-4)GlcNAc(b1-4)[Fuc(a1-6)]GlcNAc
# Procedure, shortened: as §1
# [14] = target: Gal(b1-4)GalNAc(b1-3)[Fuc(a1-2)]Gal(b1-4)GlcNAc
# Procedure, shortened: as §1
# [15] = target: Gal(b1-4)GlcNAc(b1-2)Man(a1-3)[GlcNAc(b1-4)][Gal(b1-4)GlcNAc(b1-2)Man(a1-6)]Man(b1-4)GlcNAc(b1-4)GlcNAc
# Procedure, shortened: as §1
# [16] = target: Gal(b1-4)GlcNAc(b1-2)[Gal(b1-4)GlcNAc(b1-4)]Man(a1-3)[Gal(b1-4)GlcNAc(b1-2)[Gal(b1-4)GlcNAc(b1-6)]Man(a1-6)]Man(b1-4)GlcNAc(b1-4)GlcNAc
# Procedure, shortened: as §1
# [17] = target: Gal(b1-4)GlcNAc(b1-3)Gal(b1-4)GlcNAc(b1-3)Gal(b1-4)GlcNAc(b1-2)Man(a1-3)[Gal(b1-4)GlcNAc(b1-3)Gal(b1-4)GlcNAc(b1-3)Gal(b1-4)GlcNAc(b1-2)Man(a1-6)]Man(b1-4)GlcNAc(b1-4)GlcNAc
# Procedure, shortened: as §1
# [18] = target: Gal(b1-4)GlcNAc(b1-6)Gal(b1-4)GlcNAc
# Procedure, shortened: as §1
# Gal3S(b1-3)GalNAc = target: Gal3S(b1-3)GalNAc
# Procedure, shortened: as §1
# Gal3S(b1-3)GlcNAc = target: Gal3S(b1-3)GlcNAc
# Procedure, shortened: as §1
# Gal3S(b1-4)Glc = target: Gal3S(b1-4)Glc
# Procedure, shortened: as §1
# Gal3S(b1-4)Glc6S = target: Gal3S(b1-4)Glc6S
# Procedure, shortened: as §1
# Gal3S(b1-4)GlcNAc6S = target: Gal3S(b1-4)GlcNAc6S
# Procedure, shortened: as §1
# [19] = target: Gal3S(b1-4)[Fuc(a1-3)]GlcNAc6S
# Procedure, shortened: as §1
# Gal3S4S(b1-4)GlcNAc = target: Gal3S4S(b1-4)GlcNAc
# Procedure, shortened: as §1
# Gal3S6S(b1-4)GlcNAc = target: Gal3S6S(b1-4)GlcNAc
# Procedure, shortened: as §1
# Gal4S6S(b1-4)GlcNAc = target: Gal4S6S(b1-4)GlcNAc
# Procedure, shortened: as §1
# GalNAc(b1-4)GlcNAc6S = target: GalNAc(b1-4)GlcNAc6S
# Procedure, shortened: as §1
# [20] = target: GlcNAc(b1-2)Man(a1-3)[GlcNAc(b1-4)][GlcNAc(b1-2)Man(a1-6)]Man(b1-4)GlcNAc(b1-4)[Fuc(a1-6)]GlcNAc
# Procedure, shortened: as §1
# [21] = target: GlcNAc(b1-3)Gal(b1-4)GlcNAc(b1-3)GalNAc
# Procedure, shortened: as §1
# Kdn(a2-3)Gal(b1-3)GalNAc = target: Kdn(a2-3)Gal(b1-3)GalNAc
# Procedure, shortened: as §1
# [22] = target: Man(a1-3)[Man(a1-6)]Man(a1-6)[Man(a1-3)]Man(b1-4)GlcNAc(b1-4)GlcNAc
# Procedure, shortened: as §1
# [23] = target: Man(a1-3)[Man(a1-6)]Man(b1-4)GlcNAc(b1-4)[Fuc(a1-6)]GlcNAc
# Procedure, shortened: as §1
# [24] = target: Neu5Ac(a2-3)Gal(b1-3)GalNAc
# Procedure, shortened: as §1
# [25] = target: Neu5Ac(a2-3)Gal(b1-3)GalNAc6S
# Procedure, shortened: as §1
# [26] = target: Neu5Ac(a2-3)Gal(b1-3)GlcNAc6S
# Procedure, shortened: as §1
# [27] = target: Neu5Ac(a2-3)Gal(b1-3)[GlcNAc(b1-6)]GalNAc
# Procedure, shortened: as §1
# [28] = target: Neu5Ac(a2-3)Gal(b1-3)[Neu5Ac(a2-6)]GalNAc
# Procedure, shortened: as §1
# [29] = target: Neu5Ac(a2-3)Gal(b1-4)GlcNAc(b1-2)[Neu5Ac(a2-3)Gal(b1-4)GlcNAc(b1-4)]Man(a1-3)[GlcNAc(b1-4)][Neu5Ac(a2-3)Gal(b1-4)GlcNAc(b1-4)Man(a1-6)]Man(b1-4)GlcNAc(b1-4)GlcNAc
# Procedure, shortened: as §1
# [30] = target: Neu5Ac(a2-3)Gal(b1-4)GlcNAc(b1-3)Gal
# Procedure, shortened: as §1
# [31] = target: Neu5Ac(a2-3)Gal(b1-4)GlcNAc(b1-6)[Neu5Ac(a2-3)Gal(b1-3)]GalNAc
# Procedure, shortened: as §1
# [32] = target: Neu5Ac(a2-3)Gal(b1-4)GlcNAc6S
# Procedure, shortened: as §1
# [33] = target: Neu5Ac(a2-3)Gal(b1-4)[Fuc(a1-3)]GlcNAc(b1-6)[Neu5Ac(a2-3)Gal(b1-3)]GalNAc
# Procedure, shortened: as §1
# [34] = target: Neu5Ac(a2-3)Gal6S(b1-4)[Fuc(a1-3)]GlcNAc
# Procedure, shortened: as §1
# [35] = target: Neu5Ac(a2-3)[GalNAc(b1-4)]Gal(b1-4)GlcNAc
# Procedure, shortened: as §1
# Neu5Ac(a2-6)Gal = target: Neu5Ac(a2-6)Gal
# Procedure, shortened: as §1
# [36] = target: Neu5Ac(a2-6)Gal(b1-3)GlcNAc(b1-3)[Gal(b1-4)GlcNAc(b1-6)]Gal(b1-4)Glc
# Procedure, shortened: as §1
# Neu5Ac(a2-6)Gal(b1-4)Glc = target: Neu5Ac(a2-6)Gal(b1-4)Glc
# Procedure, shortened: as §1
# [37] = target: Neu5Ac(a2-6)Gal(b1-4)GlcNAc(b1-2)Man(a1-3)[Neu5Ac(a2-6)Gal(b1-4)GlcNAc(b1-2)Man(a1-6)]Man(b1-4)GlcNAc(b1-4)[Fuc(a1-6)]GlcNAc
# Procedure, shortened: as §1
# [38] = target: Neu5Ac(a2-6)Gal(b1-4)GlcNAc(b1-3)Gal(b1-3)GlcNAc
# Procedure, shortened: as §1
# [39] = target: Neu5Ac(a2-8)Neu5Ac(a2-3)Gal(b1-4)GlcNAc
# Procedure, shortened: as §1
binder,measurement,setting,value
"MAL-II (Maackia amurensis), P93248 (protein) ATSNSKPTQVLLATFLTFFFLLLNNVNSSDELSFTINNFVPNEADLLFQGEASVSSTGVLQLTRVENGQPQQYSVGRALYAAPVRIWDNTTGSVASFSTSFTFVVKAPNPTITSDGLAFFLAPPDSQIPSGRVSKYLGLFNNSNSDSSNQIVAVEFDTYFGHSYDPWDPNYRHIGIDVNGIESIKTVQWDWINGGVAFATITYLAPNKTLIASLVYPSNQTSFIVAASVDLKEILPEWVRVGFSAATGYPTQVETHDVLSWSFTSTLEANSDAATENNVHIARYTA",glycan array binding signal (z-score),[1],-0.182
same,glycan array binding signal (z-score),[2],0.051
same,glycan array binding signal (z-score),[3],-0.241
same,glycan array binding signal (z-score),[4],-0.171
same,glycan array binding signal (z-score),[5],-0.266
same,glycan array binding signal (z-score),[6],-0.177
same,glycan array binding signal (z-score),[7],-0.195
same,glycan array binding signal (z-score),[8],-0.261
same,glycan array binding signal (z-score),[9],-0.188
same,glycan array binding signal (z-score),[10],0.244
same,glycan array binding signal (z-score),[11],-0.252
same,glycan array binding signal (z-score),Gal(a1-4)Gal(b1-4)Glc,-0.133
same,glycan array binding signal (z-score),Gal(a1-4)Gal(b1-4)GlcNAc,-0.185
same,glycan array binding signal (z-score),[12],-0.172
same,glycan array binding signal (z-score),[13],0.068
same,glycan array binding signal (z-score),[14],-0.263
same,glycan array binding signal (z-score),[15],-0.267
same,glycan array binding signal (z-score),[16],-0.229
same,glycan array binding signal (z-score),[17],0.674
same,glycan array binding signal (z-score),[18],-0.23
same,glycan array binding signal (z-score),Gal3S(b1-3)GalNAc,8.15
same,glycan array binding signal (z-score),Gal3S(b1-3)GlcNAc,2.09
same,glycan array binding signal (z-score),Gal3S(b1-4)Glc,1.81
same,glycan array binding signal (z-score),Gal3S(b1-4)Glc6S,3.27
same,glycan array binding signal (z-score),Gal3S(b1-4)GlcNAc6S,6.03
same,glycan array binding signal (z-score),[19],2.12
same,glycan array binding signal (z-score),Gal3S4S(b1-4)GlcNAc,-0.162
same,glycan array binding signal (z-score),Gal3S6S(b1-4)GlcNAc,-0.222
same,glycan array binding signal (z-score),Gal4S6S(b1-4)GlcNAc,-0.156
same,glycan array binding signal (z-score),GalNAc(b1-4)GlcNAc6S,-0.292
same,glycan array binding signal (z-score),[20],-0.148
same,glycan array binding signal (z-score),[21],-0.159
same,glycan array binding signal (z-score),Kdn(a2-3)Gal(b1-3)GalNAc,3.27
same,glycan array binding signal (z-score),[22],-0.107
same,glycan array binding signal (z-score),[23],-0.337
same,glycan array binding signal (z-score),[24],3.54
same,glycan array binding signal (z-score),[25],5.77
same,glycan array binding signal (z-score),[26],-0.11
same,glycan array binding signal (z-score),[27],3.23
same,glycan array binding signal (z-score),[28],7.48
same,glycan array binding signal (z-score),[29],-0.282
same,glycan array binding signal (z-score),[30],-0.196
same,glycan array binding signal (z-score),[31],3.13
same,glycan array binding signal (z-score),[32],-0.215
same,glycan array binding signal (z-score),[33],0.889
same,glycan array binding signal (z-score),[34],-0.22
same,glycan array binding signal (z-score),[35],-0.213
same,glycan array binding signal (z-score),Neu5Ac(a2-6)Gal,-0.234
same,glycan array binding signal (z-score),[36],-0.18
same,glycan array binding signal (z-score),Neu5Ac(a2-6)Gal(b1-4)Glc,-0.184
same,glycan array binding signal (z-score),[37],-0.089
same,glycan array binding signal (z-score),[38],-0.178
same,glycan array binding signal (z-score),[39],-0.255

# From the supplement of paper PMC8728848
